# A selection: hits, their analogues and other compounds. The true share with any hit is near 4.7%.
# TRHR enhancer – TRH receptor (human) allosteric enhancement. hit rate 0.66% among 360,000. enhancement, % at 2 µM. TRHR cells, fluo-8 calcium fluorescence, EC20 TRH enhancement. AID 493056; in the data active = enhancement above about 30%; note: 0% is about no effect
#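 Enhancer read-out: after compound pinning and an initial kinetic agonist-mode read, an EC20 of TRH (10 nM final) was injected and fluo-8 calcium signal (Ex 480/Em 530) followed at 1 s/cycle for 100 cycles in TRHR-expressing cells.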
# D1 antagonist – blocks dopamine activation of the human D1 receptor; P21728; HEK293 TREx D1 cells, calcium flux, dopamine EC80; stronger effect = lower value; activity change, negative = inhibition, % at 10 µM; hit rate 3.2% among 360,000; in the data active = activity change below about -30%; note: % is set by controls: 0 for no effect and ±100 for the full control effect
# Target sequence (P21728 whole entry, looked up): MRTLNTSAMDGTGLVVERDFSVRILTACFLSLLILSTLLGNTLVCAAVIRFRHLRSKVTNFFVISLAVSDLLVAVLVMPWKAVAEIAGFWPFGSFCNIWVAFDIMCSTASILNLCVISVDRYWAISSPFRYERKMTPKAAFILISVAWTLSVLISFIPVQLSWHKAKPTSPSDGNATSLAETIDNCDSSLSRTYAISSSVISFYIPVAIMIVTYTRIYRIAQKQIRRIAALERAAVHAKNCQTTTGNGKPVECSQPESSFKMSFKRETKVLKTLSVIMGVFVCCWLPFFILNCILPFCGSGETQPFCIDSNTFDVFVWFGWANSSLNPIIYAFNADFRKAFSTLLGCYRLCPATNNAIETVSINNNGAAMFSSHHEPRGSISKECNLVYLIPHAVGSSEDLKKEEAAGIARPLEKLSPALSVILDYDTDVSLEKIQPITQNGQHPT
#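 Compound effects on dopamine-evoked calcium signalling were measured in tetracycline-induced HEK293 Trex D1 cells. Dopamine at EC80 followed a 180 s compound pre-read, and fluorescence was tracked kinetically for 180 s more.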
# D1 PAM – enhances dopamine response at the human D1 receptor. P21728. HEK293 TREx D1 cells, calcium flux, dopamine EC20 potentiation. potentiation, % at 10 µM. hit rate 0.036% among 360,000. AID 504651; in the data active = potentiation above about 30%; note: 0% is about no effect
# D1 agonist – agonists of human D1 dopamine receptor | P21728 | HEK293 T-REx D1 cells, calcium flux, agonist mode | activation, % at 2 µM | hit rate 1% among 360,000 | AID 504660; note: 0% is about no effect
#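 Agonism was scored from calcium flux recorded over 180 s (1 read/s) after pintool compound addition, following a 10-cycle baseline. Cells were inducible force-coupled HEK293 TREx D1, plated overnight at 30 C and loaded with no-wash calcium dye.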
# TRHR agonist – agonists of human TRH receptor; P34981; TRHR cells, calcium flux fluo-8, FDSS agonist mode; activation, % at 2 µM; hit rate 0.18% among 360,000; AID 493084; note: 0% is about no effect
#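 TRHR-expressing cells, plated overnight in medium with 10% serum, were loaded with fluo-8 calcium dye at room temperature. After a 10 s baseline, library compound was pin-added and calcium release was recorded kinetically (ex 480/em 530) as agonist response.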
# * = called active by the depositor; . = no result shown. Cut-off read from the data, not from the text of the source, unless noted: active = activation above about 30%; inactive = the rest.
SMILES,TRHR enhancer,D1 antagonist,D1 PAM,D1 agonist,TRHR agonist
COc1ccc(C(=O)NCC(C)(C)SCc2c(C)cc(C)cc2C)cc1,-3,-61*,7,56*,-2
CN(C)CCNC(=O)c1ccc(CS(=O)(=O)c2c(Cl)cccc2Cl)o1,1,25,-3,5,0
Cc1cc(-n2c(SCC(=O)Nc3ccc(Br)cc3)nc3n[nH]c(C)c3c2=N)ccc1Cl,-1,-2,-7,1,1
COc1cc(CNn2c(C)n[nH]c2=S)cc(Cl)c1OCc1ccc(F)cc1,6,-1,-2,37*,-1
Cc1c(NC(=O)/C(C#N)=C/c2ccc(-c3cc(Cl)ccc3Cl)o2)c(=O)n(-c2ccccc2)n1C,34*,-17,-9,3,0
CC(OC(=O)c1ccc(NC(=O)CC#N)cc1)C(=O)NCCC1=CCCCC1 (stereo not given),-5,-1,-2,2,1
COc1ccc(C2C(=O)N(C3CCC(C)CC3)CC(=O)N2C2CCCCC2)cc1OC (stereo not given),-8,7,4,-5,0
CCCCCn1c(=O)[nH]c2cc(C(=O)NCc3ccc(F)cc3)ccc2c1=O,2,7,1,5,0
O=C(CNC(=O)c1ccc(Cl)cc1Cl)NCCCn1ccnc1,31*,0,0,4,-1
COCC(C)NC(=O)CSc1nc2cc(S(=O)(=O)N3CCCCC3)ccc2o1 (stereo not given),-3,-47*,-9,4,1
Cc1ccc([N+](=O)[O-])cc1NC(=O)Nc1onc(C)c1C,6,-36*,-18,10,-1
Cc1ccc(S(=O)(=O)N2CCC(C(=O)OCC(=O)N(C)C3CCS(=O)(=O)C3)CC2)cc1C (stereo not given),-1,1,-5,1,0
COc1ccc(NC(=O)C(c2ccc(Cl)cc2)C(C)C)cn1 (stereo not given),2,3,10,39*,6
COc1ccc(OCC(=O)Nc2cccc(-c3nc4ccccc4s3)c2C)cc1,1,-16,-1,35*,-1
COc1cccc(NC(=O)CSc2nc3n[nH]c(C)c3c(=N)n2-c2cccc(OC)c2)c1,2,-31*,-9,2,0
c1ccc(N2OCC3Cn4c(nc5ccccc54)C32)cc1 (stereo not given),8,-36*,-3,5,0
O=C(Nc1nc(-c2ccc(Br)cc2)cs1)c1cccnc1,-10,-2,4,3,0
COc1cc([N+](=O)[O-])cc(/C=C2/SC(=S)N(Cc3ccccc3)C2=O)c1O,2,-3,0,110*,24
COc1cc(C2C(C#N)=C(C)NC3=C2C(=O)c2ccccc23)cc(OC)c1OC (stereo not given),-3,-53*,-6,0,0
Cc1ccccc1C(=O)Nc1ccc(C(=O)OCc2cc(=O)n3c4c(sc3n2)CCCC4)cc1,-2,6,-1,0,1
O=C(NNS(=O)(=O)c1ccccc1)c1ccc(F)cc1,5,2,-9,2,0
COC(=O)CCCC(=O)N1CCCC(CCC(=O)NCc2ccc(F)c(F)c2)C1 (stereo not given),7,-44*,-6,8,-1
Cc1ccc(C)c(N2CCN(C(=O)Cn3cnc4sc(C)c(S(=O)(=O)N5CCN(c6ncccn6)CC5)c4c3=O)CC2)c1,-1,-2,0,4,0
O=C(NC1CC2CCCC(C1)N2C(=O)Nc1cccc(F)c1)C1CC1 (stereo not given),2,-7,1,1,0
CN(C)S(=O)(=O)N1CCC(Oc2ccc(C(=O)N3CCCCCCC3)cc2)CC1,13,-35*,-8,23,0
SMILES,TRHR enhancer,D1 antagonist,D1 PAM,D1 agonist,TRHR agonist
Cc1c(OCC(=O)NCc2ccncc2)ccc2c3c(c(=O)oc12)CCCC3,8,6,8,1,0
COc1ccc(CCNC(=O)Cc2c(C)c3cc4c(C(C)(C)C)coc4c(C)c3oc2=O)cc1,-1,-6,1,1,0
Cc1cccc(-n2cnc3cc(C(=O)N4CCc5ccccc54)ccc32)c1,-4,-8,-6,4,0
O=S(=O)(c1ccc2c(c1)OCCO2)N1CCN(S(=O)(=O)c2cccc3cccnc23)CC1,1,-7,-3,2,2
CCN(CC)S(=O)(=O)c1ccc2c(c1)N(CC(=O)N1CCN(c3cccc(C(F)(F)F)c3)CC1)C(=O)CO2,-2,6,4,3,0
COc1ccccc1N1CCN(C(=O)C(=O)c2c[nH]c3ccccc23)CC1,-6,-30*,3,7,1
COc1cccc(/C=C/c2nc(C#N)c(NCCN(C)C)o2)c1,0,2,4,0,1
O=[N+]([O-])c1ccc(/C=N/Nc2nc(N3CCCC3)nc(N3CCCC3)n2)o1,-1,-13,-1,1,0
CCc1cccc(-n2nnc(-c3nc(-c4ccccc4Cl)no3)c2N)c1,9,-6,0,2,-1
COCCN(C(=O)COC(=O)c1ccc2[nH]c(C)c(C)c2c1)c1c(N)n(Cc2ccccc2)c(=O)[nH]c1=O,0,-17,-8,1,0
Cc1ccc(CN(Cc2ccco2)C(=O)COc2ccc(C)c(C)c2)cc1,-9,-29,-3,10,1
COc1ccccc1CNCC(=O)Nc1ccc(N(C)C)cc1,3,-1,-2,5,0
C=CCNC(=O)C1CC(=O)N(c2ccc(OCC(=O)Nc3ccc(OC)cc3)cc2)C1 (stereo not given),2,16,-1,-1,1
CC1SC(C)C(=O)N(CC(=O)NCc2ccc(F)cc2)C1=O (stereo not given),39*,8,-1,0,0
CC(=O)Nc1ccc(S(=O)(=O)Nc2ccc3c(c2)CCC3)cc1,27,-56*,-8,52*,-1
CCOC(=O)C1CCN(C(=O)Cn2ncc3c([nH]c4ccc(C)cc43)c2=O)CC1,-8,6,-3,2,0
O=C(CSc1ncnc2ccccc12)c1cccs1,-5,-54*,-6,3,-2
CCC(C(=O)Oc1c(C(C)C)cccc1C(C)C)c1ccccc1 (stereo not given),-2,.,12,-1,0
COc1cc2[nH]cc(C(=O)NCCc3ccccc3)c(=O)c2cc1OC,3,-32*,-8,0,-1
COc1ccc(N2CC(NC(=O)COc3ccc(F)cc3)CC2=O)cc1OC (stereo not given),-1,.,3,86*,0
Cc1ccc(C)c(Nc2ccc3nonc3c2[N+](=O)[O-])c1,2,-11,-6,5,-1
OCC(O)CN1CCCC1 (stereo not given),1,-32*,0,3,0
COc1ccccc1-c1cc(C(=O)NC(C)c2ccccc2)no1 (stereo not given),-7,-42*,-15,10,1
CC(C)c1ccc2occ(CC(=O)Nc3ccccc3Cl)c2c1,-3,-1,3,8,1
CN(C)c1ccc(/C=C/C(O)=C2/C(=O)N(C)C3(C)CC2c2ccccc2O3)cc1 (stereo not given),-6,-24,-5,69*,32*
COc1ccc(CCn2c(=N)c(C(=O)NC3CCCC3)cc3c(=O)n4ccccc4nc32)cc1OC,-2,8,-2,1,1
Cc1ccccc1OCC(=O)OCC(=O)c1c[nH]c2ccccc12,-10,-15,-4,1,0
